Cruzain noTriton: blocks cruzain activity in detergent-free assay. Potency, µM, for inactives: max response, negative = inhibition, most hits filed as inhibitors. P25779. purified cruzain, Z-FR-AMC fluorescence, no detergent. 200,000 tested, 2.3% active;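 further: plate controls were enzyme without inhibitor for no effect and buffer without enzyme for full effect; nearly all actives have a fitted effect of over 40% in size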
Target sequence (P25779 123-467 limits assumed): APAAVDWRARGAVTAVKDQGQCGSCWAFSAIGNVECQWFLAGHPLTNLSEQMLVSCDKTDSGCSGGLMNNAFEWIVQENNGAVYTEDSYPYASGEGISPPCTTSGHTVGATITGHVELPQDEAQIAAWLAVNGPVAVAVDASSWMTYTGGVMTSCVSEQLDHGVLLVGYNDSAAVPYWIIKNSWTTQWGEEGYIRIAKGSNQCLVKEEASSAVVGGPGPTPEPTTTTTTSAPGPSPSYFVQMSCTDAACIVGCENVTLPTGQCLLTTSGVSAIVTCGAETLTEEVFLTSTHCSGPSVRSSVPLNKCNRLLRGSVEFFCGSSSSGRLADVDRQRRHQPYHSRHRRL
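Purified cruzain at 1.5 nM, pre-incubated 15 min with compound at room temperature in 100 mM sodium acetate pH 5.5, 5 mM DTT, 0.00005% Triton X-100. Reaction started with 2 uM Z-FR-AMC; AMC fluorescence increase over 60 s gives rate.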
Cruzain Triton: blocks cruzain activity in presence of Triton detergent; P25779; purified cruzain, Z-FR-AMC fluorescence, 0.01% Triton; Potency, µM, for inactives: max response, negative = inhibition, actives largely listed as inhibitors; 200,000 tested, 0.43% active;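 further: plate controls were neutral wells for no effect and buffer without enzyme for full effect; nearly all actives have a fitted effect of over 40% in size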
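Detergent-containing run (0.01% Triton X-100) in acetate buffer pH 5.5 with 5 mM DTT: enzyme at 1.5 nM final, 15 min compound preincubation at room temperature, then 2 uM Z-FR-AMC substrate. Activity taken as 60 s fluorescence increase at 360/450 nm.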
Numbers without * were called inactive; ? = inconclusive. An excerpt weighted towards active compounds, which were near 2.6% of everything screened. The call rests on the fitted dose curve; in most records, active means well fitted curve in the direction sought with a large enough effect; inconclusive means small, poorly fitted or top-dose-only effect, or another doubt; inactive means no such curve, though single readings can be large; an effect the other way counts as inactive or inconclusive. Potency means the concentration at half of the fitted maximal effect.

SMILES	Cruzain noTriton	Cruzain Triton
CC(C)CC(C(=O)Nn1cnnc1)N1C(=O)c2ccccc2C1=O (configuration not stated)	-2%	0%
CCCCOc1ccc(C(=O)Nc2cc(-c3ccc(C)cc3)no2)cc1	-7%	-2%
COc1cccc(-c2ccc3c(N)c(C(=O)c4ccc(Cl)cc4)sc3n2)c1	7.9µM*	-5%
COc1ccccc1/C=C/c1nc(C#N)c(N2CCN(c3ccccc3)CC2)o1	13%	4%
COCCN1C(=O)C(CC(=O)Nc2ccc(C(=O)O)cc2)SC1=Nc1ccccc1 (configuration not stated)	0%	0%
CCOc1ccc2noc3c2c1C(=O)c1ccccc1-3	-22%	-2%
O=C(CSc1nnc(SCc2cccc3ccccc23)s1)N/N=C/C=C/c1ccccc1[N+](=O)[O-]	10µM*	-3%
CCc1ccc(Nc2sc(C(=O)c3ccc(F)cc3)c(N)c2S(=O)(=O)c2ccccc2)cc1	7.9µM*	-4%
COc1ccc(C2=CSC(/N=C/c3ccc(F)cc3)=NN2)cc1	13µM*	-4%
COc1cc(NC(=O)c2cccs2)c(C(=O)OCC(=O)c2cc(C)n(-c3ccc(F)cc3)c2C)cc1OC	4µM*	-2%
COC(=O)C(Sc1nc(C)cc(C)c1C#N)c1ccccc1 (configuration not stated)	-4%	0%
CC(C)NC(=S)N/N=C/c1sc(N2CCCCC2)nc1-c1cccs1	32µM*	-7%
N=C1/C(=C/c2cccn2CCOc2ccccc2)C(=O)N=C2SC=C(c3ccccc3)N12	6.3µM*	0%
O=[N+]([O-])c1ccc2ncccc2c1CCc1c([N+](=O)[O-])ccc2ncccc12	1%	2%
Cc1cc(C(=O)COc2ccc(-c3nnco3)cc2)c(C)n1Cc1ccccc1	16µM*	3%
CCOC(=O)c1oc2ccc(S(=O)(=O)n3nc(-c4ccc(Br)cc4)cc3N)cc2c1C	-5%	1%
CC1(C)CC(=O)c2cc(C(=O)Nc3ccc(Br)cc3)c(=O)[nH]c2C1	1%	-1%
O=C(/C=C/c1ccco1)N/C(=C\c1ccccc1)C(=O)NCCc1nc2ccccc2[nH]1	-18%	-18%
CCCCN(CCCC)CC(O)Cn1cc(/C=C/C(=O)c2ccccc2)c2ccccc21 (configuration not stated)	-1%	-7%
CC(=O)c1ccc(NC(=O)CSc2nnc3ccc(-c4ccc(F)cc4)nn23)cc1	10%	0%
Cc1nc(NC(=O)c2ccccc2)sc1-c1csc(NCc2ccccc2)n1	?	4%
COCCN1CN(S(=O)(=O)c2ccccc2)c2nc3ccccc3nc21	-3%	-13%
O=C(CN1C(=O)C2(SCC(=O)N2c2ccc(Cl)cc2)c2ccccc21)NCCc1ccccc1 (configuration not stated)	1%	-3%
COc1ccc(C(=O)NCc2ccc3c(c2)CCN3C(C)=O)c(OC)c1	-9%	-1%
Cc1nn2c(N)c(C#N)cnc2c1-c1ccccc1	10%	-5%
SMILES	Cruzain noTriton	Cruzain Triton
CCOC(=O)c1cccc(NC(=O)c2cc3c(=O)n(Cc4cccnc4)ccc3nc2C)c1	?	-10%
CCC(C)Sc1oc(-c2ccco2)nc1S(=O)(=O)c1ccc(Cl)cc1 (configuration not stated)	3%	-20%
O=[N+]([O-])c1cc(C(F)(F)F)cc([N+](=O)[O-])c1N1CCN(S(=O)(=O)c2ccccc2)CC1	-4%	-7%
CCC(C)NC(=O)c1sc2ncccc2c1-n1c(C)ccc1C (configuration not stated)	-3%	-3%
COc1ccccc1N1CCN(c2cc(=O)n(-c3ccc(Br)cc3)c(=O)[nH]2)CC1	?	2%
Cn1c(=O)n(C)c2cc(S(=O)(=O)N3CCOCC3)ccc21	-5%	3%
Cc1cccc(N2CCN(C(=O)c3cc4ccc5cccnc5c4[nH]3)CC2C)c1 (configuration not stated)	13µM*	-7%
Cc1ccc(O)c(C(=O)c2cnc3c(c2)CN(C)C(=O)N3)c1	-12%	-4%
CC(=O)c1cc(-c2ccccc2)n(CC(=O)NCCc2ccc(C)cc2)c1C	-13%	-1%
Cc1ccc(CNC(=O)CN2C(=O)CC(c3ccc(C)c(C)c3)=Nc3ccccc32)cc1	-1%	-4%
O=C(CN1C(=O)COc2ccc(S(=O)(=O)N3CCOCC3)cc21)NCc1ccc(F)cc1	-6%	-1%
COc1ccccc1NC(=S)NC1CCC(CC2CCC(NC(=S)Nc3ccccc3OC)CC2)CC1 (configuration not stated)	4µM*	7%
O=C(c1cc2sccc2n1Cc1ccc(F)cc1)N1CCN(c2nc3ccccc3s2)CC1	13µM*	-2%
O=C(CNC(=O)c1cccs1)OCC(=O)c1ccccc1	-5%	-9%
C=CCSc1nnc2c(n1)OC=Nc1ccc(Br)cc1-2	25µM*	-5%
COc1ccccc1CNc1ccc(-c2nc(C(C)C)no2)cc1[N+](=O)[O-]	?	-4%
CNC(=S)N/N=C/c1ccccc1Cl	-9%	-5%
Cc1ccc(NS(=O)(=O)c2ccc(Cl)c(NC(=S)NC(=O)C3CCCCC3)c2)cc1Cl	32µM*	2%
O=C(C1=NN(c2ccccc2)C2C(=O)N(c3ccccc3)C(=O)C12)c1ccccc1 (configuration not stated)	-23%	-4%
COC(=O)c1c(NC(=S)Nc2ccccc2Cl)sc(C)c1C	13µM*	-3%
CCOC(=O)C(C)Sc1nc(-c2ccccc2)ccc1C#N (configuration not stated)	-7%	-9%
CN(C)Cc1cc(C(C)(C)C)cc(CNC2CCCCC2)c1O	-7%	-3%
COc1ccc2c(c1)CN([C@H](C)[C@@H]1CC[C@@H]3[C@H]4CC[C@H]5C[C@@H](O)CC[C@@]5(C)[C@H]4CC[C@]31C)CO2	15%	-3%
CN(C(=O)Cn1nnc(-c2ccc(S(C)(=O)=O)cc2)n1)c1ccccc1	-8%	-2%
CCOC(=O)c1sc(NC(=O)C(OC(C)=O)c2ccccc2)nc1C (configuration not stated)	-2%	-17%
SMILES	Cruzain noTriton	Cruzain Triton
CCc1c(C)sc(NC(=O)c2cc(-c3ccc(OC)cc3)on2)c1C#N	-1%	-1%
CCCc1nc(C(C)(C)O)c(C(=O)OCc2oc(=O)oc2C)n1Cc1ccc(-c2ccccc2-c2nn[nH]n2)cc1	?	-1%
Cc1cccc(NC(=O)CS(=O)(=O)c2nc(-c3ccccc3)cn2-c2cccc(Cl)c2)c1C	10µM*	-23%
ClCCCCl	-1%	3%
Cc1ccc(-n2nnnc2CNC(=O)c2cc(C(F)(F)F)cc(C(F)(F)F)c2)cc1C	?	-13%
Cn1cc(/C=N/n2cnc3scc(-c4ccc(Cl)cc4)c3c2=O)c2ccccc21	25µM*	-4%
Cc1ccc(S(=O)(=O)Nc2ccc(-c3nc4cc(NS(=O)(=O)c5ccc(C)cc5)ccc4o3)cc2)cc1	7.9µM*	2%
Nc1nnnn1/N=C/c1ccccc1OCc1ccc(Cl)cc1Cl	16µM*	14µM*
CCc1ccc(CNCc2c(C(=O)O)n(Cc3cccc(F)c3)c3cc(OC)ccc23)cc1	-1%	-8%
Cc1cc(C(=O)COc2ccc(C#N)cc2)c(C)n1-c1ccc2c(c1)OCO2	25µM*	-2%
COc1ccc(S(=O)(=O)N(Cc2nc(-c3ccc(Cl)cc3)no2)C2CCCCC2)cc1	-18%	-5%
CCc1nnc(NC(=O)CN2C(=O)/C(=C/c3cc(OC)c(OC)c(OC)c3)SC2=S)s1	9%	?
CCOC(=O)c1c(C)[nH]c(C)c1S(=O)(=O)N1CCC(C(=O)Nc2ccc(OCC)cc2)CC1	?	-1%
Cc1ccc2[nH]c(=O)c(CN(CCc3ccccc3)Cc3nnnn3CC3CCCO3)cc2c1 (configuration not stated)	24%	-7%
Cc1ccc(-c2nc3ccccc3s2)cc1NC(=S)NC(=O)/C=C/c1ccco1	16µM*	0%
COc1cc(Br)c(C2CC(=O)Nc3cc4c(cc32)OCCO4)cc1OC (configuration not stated)	8%	-8%

Source: PubChem (National Center for Advancing Translational Sciences (NCATS))
